Compounds without any hit were thinned out: in the full panel of roughly 83,000, 20% have a hit.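 Negative percent growth values reflect cell death: -40 means 40% of the cells present at the start died, and -100 means all died.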 A number with no mark means an inactive call. The source made the active and inactive calls. Rule for the calls: active = growth percent below 10; inactive = the rest.
Columns and labels:
Assay in all cases: NCI-60 one-dose screen, 48 h (100 = growth as untreated, 0 = no growth, -100 = all killed)
Conditions in all cases: 10 µM unless noted
[1] = tested on: DU-145 prostate
[2] = tested on: K-562 leukemia
[3] = tested on: MALME-3M melanoma
[4] = tested on: MDA-MB-231 breast
[5] = tested on: RXF 393 renal
[6] = tested on: SF-268 CNS
[7] = tested on: SF-295 CNS
[8] = tested on: SF-539 CNS
[9] = tested on: UACC-257 melanoma
[10] = tested on: M14 melanoma
[11] = tested on: HCT-15 colon
[12] = tested on: HT29 colon
[13] = tested on: SNB-75 CNS
[14] = tested on: SNB-19 CNS
[15] = tested on: U251 CNS
[16] = tested on: PC-3 prostate
[17] = tested on: UACC-62 melanoma
[18] = tested on: LOX IMVI melanoma
[19] = tested on: SK-MEL-28 melanoma
[20] = tested on: SK-MEL-5 melanoma

Row | SMILES | growth [1] | growth [2] | growth [3] | growth [4] | growth [5] | growth [6] | growth [7] | growth [8] | growth [9] | growth [10] | growth [11] | growth [12] | growth [13] | growth [14] | growth [15] | growth [16] | growth [17] | growth [18] | growth [19] | growth [20]
1 | Cc1ccc2nc(/C=C/c3ccc(N(C)C)cc3)cc(C)c2c1 | 47.2% | 19.8% | 39.8% | 38.4% | 29.4% | 37.3% | 12.5% | 9.33% (active) | 62.1% | 13.2% | 18% | 2.01% (active) | 14.5% | 26.2% | 26.2% | 38.9% | 23.2% | 34.1% | 48.1% | –
2 | COC(=O)c1c(C)nc(C)c2c1C(=O)C(Br)=C(NCCCCO)C2=O | 79.6% | 71% | -2.98% (active) | 75.1% | 77.7% | 76.3% | 72.1% | 89.5% | 45.6% | 46.9% | 49.8% | 19.5% | 97.7% | 75.3% | 72.1% | 62.5% | 44.2% | 50.2% | 102% | -53.4% (active)
3 | Fc1ccc(/C=C/c2cc(/C=C/c3ccc(F)cc3)n(-c3cc(F)cc(F)c3)n2)cc1 | 99.9% | 66.4% | 98.1% | 101% | 112% | 102% | 93.5% | 103% | 106% | 87.7% | 103% | 78.7% | 91% | 105% | 117% | 76.4% | 85.7% | 102% | 101% | –
4 | CN(C)CCOc1ccc(/C(=C(/CCCCCCCCCC[P+](c2ccccc2)(c2ccccc2)c2ccccc2)c2ccccc2)c2ccccc2)cc1 | -94.1% (active) | -39.3% (active) | -82.2% (active) | -83.4% (active) | -73.8% (active) | -72.1% (active) | -88.6% (active) | -88.9% (active) | -77.4% (active) | -79.6% (active) | -88.7% (active) | -68.5% (active) | -88.7% (active) | -92.1% (active) | -75% (active) | -86% (active) | -82.7% (active) | -89.9% (active) | -94.1% (active) | –
5 | CCOc1ccccc1NC(=O)CCC(=O)OC | 107% | 108% | 72.9% | 107% | 109% | 96.9% | 104% | 97.4% | 123% | 100% | 105% | 89.7% | 75.7% | 111% | 105% | 93.5% | 106% | 102% | 101% | 99.7%
6 | CCN(CC)CCN1C(=O)c2c(c(C)c3c(oc4cc(OC)ccc43)c2C)C1=O | 75.1% | -29.2% (active) | 102% | 58.4% | 73.1% | 89.6% | 89.4% | 70.6% | 127% | 98.9% | 101% | 96.8% | 77.2% | 87.6% | 55.5% | 92% | 102% | 83.1% | 76.1% | –
7 | COC(=O)[C@@H](Cc1c[nH]c2ccccc12)NC[C@@H](O)CN1C(=O)/C(=C\c2cc(OC)c(OC)c(OC)c2)c2ccccc21 | 75.1% | 36% | 84.8% | 82.5% | 72% | 70.6% | 69.4% | 93.3% | 62.2% | 64.6% | 53.9% | 40.9% | 58.3% | 66.2% | 55.6% | 46.2% | 49.8% | 50.9% | 85.5% | –
8 | CN1CCN(c2ccc(Nc3ncc4[nH]c(=O)n(Cc5ccccc5N)c4n3)cc2)CC1 | 103% | 69.8% | 83.9% | 83.8% | 83.8% | 72.8% | 98.2% | 80.9% | 112% | 95.9% | 106% | 80.2% | 39.9% | 107% | 100% | 83.1% | 97.6% | 88.7% | 111% | –
9 | COC(=O)c1nc(-c2ccccc2)oc1S(=O)(=O)N1CCN(c2ccc(OC)cc2)CC1 | 86.5% | 20.4% | 77.4% | 75.7% | 84.9% | 93.8% | 103% | 94.1% | 83.4% | 54.2% | 42.8% | 43.8% | 101% | 97.8% | 90.8% | 63.9% | 86.8% | 62.9% | 88.3% | –
10 | CN(C)CCCN(CCC1CCCCC1)CCC1CCCCC1 | 80.9% | 26% | -79.4% (active) | 19.4% | 70.8% | 75.2% | 69.4% | 49.6% | -65.3% (active) | -97.2% (active) | 15% | 7.47% (active) | 62.2% | 86.7% | 12.3% | 46.9% | -78.5% (active) | 5.93% (active) | -97.8% (active) | –
11 | C#CCOc1ccc(C2=NN(CCCC)C3N=C(Cl)c4ncn(CCCC)c4N23)cc1OCC#C (stereo not given) | 94.1% | 71.2% | 107% | 91.7% | 76.1% | 90.1% | 88.4% | 101% | 85.7% | 92.2% | 88.9% | 96.9% | 83.3% | 94.6% | 79.6% | 63.6% | 69.6% | 85.8% | 93.6% | –
12 | Cc1cc(C(=O)Nc2cc(Nc3ncccc3-c3ncnc4nc[nH]c34)ccc2F)cc(C(C)(C)C#N)c1 | 60% | 6.28% (active) | 12.9% | 17% | 88.5% | 64.7% | 68.6% | 33.9% | 24.5% | 5.3% (active) | 42.7% | 24.1% | 79.5% | 61.8% | 51.1% | 57.8% | 3.75% (active) | -9.5% (active) | 10.9% | –
13 | CN1CCN(Cc2ccc(NC(=O)c3cc(C#Cc4cnc(N)c5ncccc45)n(C)n3)cc2C(F)(F)F)CC1 | 83.9% | 1.62% (active) | 79.9% | 102% | 69.3% | 102% | 102% | 70.5% | 102% | 113% | 58.4% | 91.4% | 142% | 103% | 38.5% | 98.9% | 100% | 91.5% | 100% | –
14 | COc1ccc(/C=C\c2cc(OC)c(OC)c(OC)c2)cc1OCC(=O)Nc1nc2ccccc2s1 | -27.3% (active) | 15.6% | 49.7% | 21.8% | 20.6% | 24.1% | 9.97% (active) | 11.8% | 54.4% | 27.6% | 23% | 1.98% (active) | 30.3% | 43.8% | 13.9% | 31.1% | 28% | 11.5% | 65.4% | –
15 | COc1ccc2c(c1)c(-c1nc(-c3cn(C)c4ccncc34)cs1)cn2C | -21.9% (active) | -48.9% (active) | -53.6% (active) | -61.2% (active) | -91.7% (active) | 88.5% | 55.3% | 57.4% | 114% | -90.3% (active) | -22.1% (active) | -58.1% (active) | – | 20.9% | -74.9% (active) | -17.1% (active) | 107% | -92.3% (active) | 86.8% | -22.8% (active)
16 | CNC(=O)c1cc(Oc2cccc3nc(NC(=O)Nc4ccc(F)cc4F)ccc23)ccn1 | 30% | 42% | -21.2% (active) | 60.1% | 1.54% (active) | 48.1% | 55.6% | -18.9% (active) | 56.3% | 19.3% | 18.1% | 35.9% | – | 54.8% | 14.9% | 38.5% | 52.5% | 19.8% | 30.8% | 22.7%
17 | COc1ccc(-c2cc(-c3ccc(N(C)C)cc3)nc(NC(=O)c3cccnc3)n2)cc1 | 99.5% | 93.3% | 120% | 93.8% | 107% | 90.6% | 104% | 94.3% | 120% | 124% | 95% | 108% | – | 93.2% | 98.9% | 90.3% | 95.1% | 97.1% | 106% | 97.1%

Source: PubChem BioAssay (NCI)
